In PubChem BioAssay (Tox21):
Unmarked numbers belong to inactive results. The source made the active and inactive calls. The call rests on the fitted dose curve; in most records, active means well fitted curve in the direction sought with a large enough effect in the repeat runs; inconclusive means weak or mixed curves; inactive means flat fitted curve, though single readings scatter.

Assay: qHTS assay to test for compound auto fluorescence at 535 nm (green) in HepG2 cell free culture (AID 720686)
Conditions: Cell-free medium, green autofluorescence 485/535 nm; series mostly up to 91.3 µM; fluorescence, % of fluorescein control: at the top concentration
From the text: U.S. Tox21 Program National Center for Advancing Translational Sciences [NCATS] NIH Chemical Genomics Center [NCGC] U.S. Environmental Protection Agency [EPA] National Institutes of Environmental Health Sciences [NIEHS] National Toxicology Program [NTP] U.S. Food and Drug Administration [FDA] Tox21 Assay Overview: Compound auto fluorescence often interferes with screening of the compound library against various biological targets and signaling pathways. Some of these compounds may have fluorophoric properties. Such properties may interfere with the assay outputs resulting in false positives and/or negatives. To decrease such complications and ensure the compound activities are relevant in terms of biological response, the Tox21 10K compound library was screened for auto fluorescence. From the fluorophores used as reporter signals in our screening assays, the auto fluorescence equivalencies of compounds against three fluorophores have been evaluated: Triamterene, Fluorescein and Rose Bengal sodium for blue, green and red fluorescence, respectively. The fluorescence intensities were measured using Excitation/Emission wavelengths at 405/460nm, 485/535nm and 540/590nm for blue, green and red labels, respectively. This assay includes the green fluorescence data.
Tox21 Assay Protocol Summary: 5 uL of culture medium (MEM containing 10% FBS) per well was dispensed into black wall/clear bottom 1536-well plates using a Multidrop Combi Dispenser (ThermoFisher Scientific, Waltham, MA). After 23 nL compound or DMSO vehicle was transferred into assay plate by a pintool work station (Kalypsys, San Diego, CA), fluorescence intensities in the assay plates were measured by an Envision (PerkinElmer, Shelton, CT) plate reader using three labels for measuring blue, green and red fluorescence at […] 460, 535 and 590nm respectively.
On the % scale 0 is the no-effect control and ±100 the full control effect.

SMILES	fluorescence, % of fluorescein control	outcome
O=C(OCc1ccccc1)C(=O)OCc1ccccc1	0.0199%	
COC(=O)[C@@H]1[C@H]2C[C@H]3c4[nH]c5ccccc5c4CCN3C[C@@H]2CC[C@@H]1O	0.175% [at 46 µM]	
COCCOCCOCCOCCOCCO	-0.0277%	
N[C@@H](CCC(=O)Nc1ccc([N+](=O)[O-])cc1)C(=O)O	0.0571%	
O=C(O)C(=O)Cc1ccccc1	-0.0892%	
COc1nccnc1NS(=O)(=O)c1ccc(N)cc1	-0.0633% [at 46 µM]	
C=C(C)C(=O)OCc1ccccc1	-0.0043%	
C[Si](C)(C)C	-0.0689%	
Oc1cn2c(n1)Nc1ccc(Cl)c(Cl)c1C2		inactive
c1ccc2c(c1)ccc1c3ccccc3ccc21	0.0085% [at 46 µM]	
COc1ccc(-c2cc(=O)c3c(O)cc(O[C@@H]4O[C@H](CO[C@@H]5O[C@@H](C)[C@H](O)[C@@H](O)[C@H]5O)[C@@H](O)[C@H](O)[C@H]4O)cc3o2)cc1O	-0.0094% [at 46 µM]	
CCCC/C=C/C=C\C=O	0.0748%	
O=C(NCCN1CCOCC1)c1ccc(Cl)cc1		inactive
Cc1cc(NC(=O)C2=C(O)c3ccccc3S(=O)(=O)N2C)no1	0.0313% [at 46 µM]	
CCN1CCc2nc(N)oc2CC1	0.152% [at 46 µM]	
CC(N)C(=O)OC(C)(C)Cc1ccc(Cl)cc1 (stereo not given)	0.0151% [at 46 µM]	
NS(=O)(=O)c1ccc(NC(=O)CCC(=O)O)cc1	0.0065% [at 46 µM]	
Cc1ccc2c(c1)OCC(=O)CO2	0.0085%	
On1nnc2ccccc21	0.0648%	
CO[C@@H]1[C@@H](OC(N)=O)[C@@H](O)[C@H](Oc2ccc3c(O)c(NC(=O)c4ccc(O)c(CC=C(C)C)c4)c(=O)oc3c2C)OC1(C)C	-0.0494% [at 18.6 µM]	

SMILES	fluorescence, % of fluorescein control	outcome
CCOC(=O)c1ncn2c1CN(C)C(=O)c1cc(F)ccc1-2	-0.0433% [at 46 µM]	
O=C(CS(=O)Cc1ccco1)NC/C=C\COc1cc(CN2CCCCC2)ccn1 (stereo not given)	0.0167% [at 46 µM]	
CC(C)CC(C)CC(C)CC(C)COC(=O)c1ccccc1C(=O)OCC(C)CC(C)CC(C)CC(C)C (stereo not given)	-0.0026%	
Cc1ccccc1N=O	0.134% [at 95.7 µM]	
Nc1ccc(S(=O)(=O)Nc2ccc(Cl)nn2)cc1		inactive
CCCCCCOC(=O)CC	0.0222%	
O=C1CCCC(=O)O1	0.177%	
Cc1ccc(C=O)cc1C	0.143%	
C=CC(OCC)OCC	0.0096%	
CC(C)NCC(O)COc1ccc(COCCOC(C)C)cc1 (stereo not given)		inactive
CCCOC(OCCC)OCCC	-0.146%	
CC(C)=O		inactive
Cc1ccccc1OCC(O)CO (stereo not given)	0.0165% [at 46 µM]	
C=COCCOCCOCCOC=C	0.0035%	
COCCOC(=O)C1=C(C)NC(C)=C(C(=O)OC(C)C)C1c1cccc([N+](=O)[O-])c1 (stereo not given)	0.0038% [at 46 µM]	
CC(C)c1ccc2cc(C(C)C)ccc2c1	-0.0131%	
O=C1c2cccc3c2[C@H](CCC3)CN1[C@@H]1CN2CCC1CC2	-0.0089% [at 46 µM]	
CCOc1cc([N+](=O)[O-])c(OCC)cc1N1CCOCC1	-0.0043%	
Cc1nc2n(c(=O)c1CCN1CCC(c3noc4cc(F)ccc34)CC1)CCC[C@H]2O	-0.0447% [at 46 µM]	
Cc1cc(Cl)c(C)cc1Cl	-0.0851%	
